In PubChem BioAssay AID493123 (National Center for Advancing Translational Sciences (NCATS), 2011) one finds outcome data, which are given here for eight compounds.

The source made the active and inactive calls. How the calls were made is not given here.

This experiment can be described thus: Concentration response confirmation assay for small molecule inhibitors of Shiga toxin. Conditions: cell-based concentration response; series mostly up to 76.6 µM.
With `O=C(CC(c1ccccc1)c1cc(Cl)ccc1O)N1CCCC1` (stereo not drawn), the outcome was inactive.
With `C=CCNC(=O)c1ccc(C)c(Br)c1`, the call was inactive.
As for `CC1CCC/C=C/C2CC(O)CC2C(O)/C=C/C(=O)O1` (stereo not drawn), the call was inactive.
Then `CN(C)S(=O)(=O)c1ccc(C(=O)Nc2ccc(CN3CCCC3)cc2)cc1`, with “inactive”; and `CCn1c2ccccc2c2cc(NC(=O)c3cccc([N+](=O)[O-])c3)ccc21`, with “inactive”.
For `CCN1C(=O)/C(=C/c2ccc(OC)c(OC)c2)N=C1SCC(=O)NCc1ccco1`, the call was inactive.
For the compound `COc1ccc(C(C)(C)C)cc1NC(=O)c1ccc2c(c1)SC1=NS(=O)(=O)CCN12`, the compound was classed as inactive.
Take `Cc1cccc(NC(=O)CCN2C(=O)c3ccccc3S2(=O)=O)c1C`: the compound was called inactive.
